From ChEMBL document CHEMBL1157539, “Thousands of chemical starting points for antimalarial lead identification” (Nature, 2010)

Key:
Assay type in all cases: functional
[1] = system: Plasmodium falciparum; assay: GSK_TCMDC: Inhibition of Plasmodium falciparum 3D7 in whole red blood cells, using parasite LDH activity as an index of growth. Test compounds present at 2uM
[2] = system: Plasmodium falciparum; assay: GSK_TCMDC: Inhibition of Plasmodium falciparum Dd2 in whole red blood cells, using parasite LDH activity as an index of growth. Test compounds present at 2uM
[3] = system: HepG2; assay: GSK_TCMDC: Percent inhibition of human HepG2 cell line. Test compounds present at 10uM.

Row | Compound | Inhibition [1] [%] | Inhibition [2] [%] | Inhibition [3] [%]
1 | CCN(CC)CCN(Cc1ccc(-c2ccc(C(F)(F)F)cc2)cc1)C(=O)Cn1c(CCc2c(F)cc(F)cc2F)nc(=O)c2ccccc21.O=C(O)C(O)C(O)C(=O)O | 89 | 26 | 39
2 | COc1cc2nc(NCCn3nc(C)cc3C)nc(NCCc3ccccc3)c2cc1OC | 100 | 100 | 28
3 | O=C(/C=C/c1ccc(Cl)c(Cl)c1)NCCCCCN1CCN(C(=O)Nc2cccc(F)c2)CC1 | 91 | 1 | 12
4 | CC(=O)Nc1ccc(C(=O)Nc2ccc(-c3cccc(-c4nc5ccccc5[nH]4)c3)cc2)cn1 | 99 | 84 | 34
5 | OC(CN1CCN(C2CCCCC2)CC1)Cn1c2ccccc2c2cc(Br)ccc21 (stereo not given) | 97 | 89 | 14
6 | O=S(=O)(c1ccc(OC(F)(F)F)cc1)C1CC2CCC(C1)N2S(=O)(=O)c1ccc(Cl)c(C(F)(F)F)c1 (stereo not given) | 100 | 95 | 1
7 | O=C(/C=C/c1ccc(Cl)c(Cl)c1)NCCCCCN1CC[C@H](NC(=O)/C=C/c2ccccc2)C1 | 93 | 1 | 10
8 | CCC(C)NS(=O)(=O)c1ccc2nc(Nc3ccc(C)cc3)n(C3CCCCC3)c2c1 (stereo not given) | 97 | 97 | 0
9 | O=C(Nc1cccc(CN2CCCN(Cc3ccc4c(c3)OCO4)CC2)c1)c1ccc(-c2ccccc2)cc1.O=C(O)C(F)(F)F | 90 | 19 | 48
10 | c1ccc(CN2CCN(c3cc(-c4cncc(-c5ccccc5)c4)nc(-c4ccccc4)n3)CC2)cc1 | 88 | 12 | 9
11 | Cc1cccc2nc(-c3ccc(-c4ccc(CN5CCN(c6ccncc6)CC5)cc4)cc3)[nH]c12.O=C(O)C(F)(F)F | 100 | 100 | 98
12 | NC(=O)c1cccc(C(=O)Nc2ccc(-c3cccc(-c4nc5cc(C(F)(F)F)ccc5[nH]4)c3)cc2)c1 | 100 | 86 | 74
13 | O=C(Nc1cccc(-c2nn3ncccc3c2-c2ccnc(Nc3cccc(-c4cnco4)c3)n2)c1)c1c(F)cccc1F | 97 | 98 | 96
14 | CCOC(=O)C(Oc1ccc2ccccc2c1)C(=O)OCC | 98 | 0 | 8
15 | CC(=O)Nc1ncc(C(=O)Nc2cccc(-c3ccc(-c4nc5cc(F)ccc5[nH]4)cc3)c2)s1 | 94 | 78 | 18
16 | O=C(O)C(F)(F)F.OC1(c2ccccc2)CCN(Cc2cccc(-c3c[nH]c4nc(NC5CCCC5)ncc34)c2)C1 (stereo not given) | 92 | 31 | 42
17 | Cc1cccc(C(O)CNc2ccnc(Nc3cccc(-c4csc(C)n4)c3)n2)c1 (stereo not given) | 99 | 88 | 29
18 | CCCCCC(C)NC[C@@H](O)[C@H](Cc1ccccc1)NC(=O)c1cc(NCC)cc(N2CCCCS2(=O)=O)c1.Cl (stereo not given in full) | 98 | 79 | 3
19 | CN(C)CCCN1CCN(C(=O)c2cc3cc(-c4ccccc4)ccc3n2S(=O)(=O)c2ccccc2)CC1 | 100 | 94 | 32
20 | O=C(NC1CCC(N2CCCC(OCc3ccccc3)C2)CC1)c1cc2ccccc2[nH]1 (stereo not given) | 94 | 11 | 38

Row | Compound | Inhibition [1] [%] | Inhibition [2] [%] | Inhibition [3] [%]
21 | Br.c1ccc(-c2ccc(-c3csc(Nc4ccncc4)n3)cc2)cc1 | 100 | 97 | 30
22 | c1ccc(-c2nnc(-c3ccccn3)nc2NC2CCCCC2)cc1 | 97 | 80 | 74
23 | CC(C)OC(=O)c1cccnc1SCC(=O)Nc1ccc(C(F)(F)F)cc1Cl | 97 | 88 | 3
24 | CN(C)CCCOc1cc(NC(=O)Nc2ccc(-c3ccncc3)c3ccccc23)ccc1I.Cl | 100 | 97 | 46
25 | CC(C)CNCc1ccc(-c2ccc(CN(CCCN3CCN(C)CC3)C(=O)/C=C/c3ccccc3)cc2)cc1.O=C(O)C(F)(F)F | 99 | 93 | 57
26 | CC(C)CNCc1cccc(-c2cccc(CNc3ccc4ncccc4c3)c2)c1.O=C(O)C(F)(F)F | 92 | 28 | 23
27 | COc1ccc2cc(-c3nc(-c4c(Cl)cccc4Cl)[nH]c3-c3ccnc(NCCCN4CCCCC4C)c3)ccc2c1.O=C(O)C(F)(F)F (stereo not given) | 94 | 86 | 19
28 | COc1cccc(NC(=O)N2CCOC(CCN3CCC4(CCc5ccccc54)CC3)(c3ccc(Cl)c(Cl)c3)C2)c1 (stereo not given) | 94 | 72 | 97
29 | O=C(Nc1ccc([N+](=O)[O-])cc1Cl)c1cc2ccccc2cc1O | 94 | 28 | 6
30 | O=C(Nc1cc(=O)[nH]c2nc(-c3ccccc3)nn12)C1CCCCC1 | 86 | 89 | 0
31 | COc1ccc(CN2C(=S)N(Cc3ccccc3)C(=O)C2CC(=O)Nc2ccccc2)cc1OC (stereo not given) | 96 | 73 | 6
32 | CC(C)N1CCC(Oc2ccc(CN3CCN(C(c4ccccc4)c4ccc(Cl)cc4)CC3)cc2)CC1.Cl (stereo not given) | 97 | 46 | 44
33 | NC(=O)c1cccc(C(=O)Nc2ccc(-c3cccc(-c4nc5cc(F)ccc5[nH]4)c3)cc2)c1 | 94 | 5 | 45
34 | C=CCOc1ccccc1CNCC(O)c1cc(Br)cs1 (stereo not given) | 93 | 72 | 25
35 | CS(=O)(=O)Nc1cccc(-c2cnc3[nH]cc(-c4ccc(C(=O)O)cc4)c3c2)c1 | 98 | 82 | 0
36 | COc1ccc2nccc(NC(=O)C3CCC(NCc4ccc5c(c4)NC(=O)CS5)CC3)c2c1 (stereo not given) | 94 | 19 | 0
37 | O=c1cc(NCCCNC(c2ccccc2)c2ccc(Cl)c(Cl)c2)[nH]c2ccccc12 (stereo not given) | 89 | 94 | 13
38 | COc1cc(Cc2cnc(N)nc2N)c2ccsc2c1OC.Cl | 92 | 4 | 5
39 | CCNc1cc(C(=O)N[C@@H](Cc2ccccc2)[C@H](O)CNC(C)C)cc(N2CC(c3ccccc3)CCS2(=O)=O)c1 (stereo not given in full) | 98 | 99 | 0
40 | CCOC(=O)c1nc(-c2ccccc2)[nH]c1-n1nc(C)cc1C | 92 | 9 | 7

Row | Compound | Inhibition [1] [%] | Inhibition [2] [%] | Inhibition [3] [%]
41 | COc1ccc(CNCc2ccc(-c3ccc(-c4nc5cc(C(F)(F)F)ccc5[nH]4)s3)cc2)cc1.O=C(O)C(F)(F)F | 100 | 98 | 38
42 | CC(=O)Nc1ccc(S(=O)(=O)N(Cc2cccc(Oc3ccccc3)c2)C2CCN(C/C=C(\C)CCC=C(C)C)CC2)cc1 | 100 | 99 | 22
43 | Cl.O=C(NC1CCN(CC2(c3ccc(Cl)cc3)CCCCC2)CC1)c1cc[nH]n1 | 98 | 96 | 0
44 | CCOc1cc(C(=O)Nc2ccc(-c3nc4ccccc4[nH]3)cc2)cc(OCC)c1OCC | 100 | 94 | 42
45 | CCOc1ccc(C(=O)Nc2cc(Br)c3c(c2)CNCC3)cc1Br.Cl | 96 | 21 | 18
46 | CCC(C)OC(=O)C1=C(C)NC2=C(C(=O)CC(c3ccc(OC)c(OC)c3)C2)C1c1ccc(C)o1 (stereo not given) | 93 | 82 | 6
47 | CC(C)(C)c1ccc(CN2CCC(NC(=O)c3cc(-c4cccc(C(F)(F)F)c4)cs3)C2)cc1.O=C(O)C(F)(F)F (stereo not given) | 98 | 85 | 24
48 | CC(C)(CNC(=O)/C=C/c1ccc(Cl)c(Cl)c1)CNc1cc(=O)c2ccccc2[nH]1 | 96 | 29 | 0
49 | O=C(NC1CC1)c1ccc(Cn2c(SCc3cccc([N+](=O)[O-])c3)nc3ccccc3c2=O)cc1 | 91 | 65 | 12
50 | COc1ccc(Nc2nccc(-c3ccc(NC(=O)c4cc5cc(F)ccc5[nH]4)cc3)n2)cc1 | 91 | 26 | 21
51 | COc1ccc2nccc([C@@H](O)CN3CCC(NCCOc4ccccc4C#N)CC3)c2c1.O=C(O)C(=O)O | 100 | 99 | 10
52 | CN1CCN(CCCNCc2ccccc2-c2cccc(CNCc3ccc4c(c3)OCO4)c2)CC1.O=C(O)C(F)(F)F | 100 | 7 | 34
53 | Oc1cc(Nc2ccnc3cc(-c4cccc(CN5CCCCC5)c4)ccc23)c(F)cc1Cl | 100 | 100 | 21
54 | O=C(/C=C/c1ccc(Cl)c(Cl)c1)NCC1CCN(Cc2ccc(O)cc2)CC1.O=C(O)C(F)(F)F | 98 | 0 | 4
55 | CN(CCCCNC(=O)c1cc2ccccc2[nH]1)C1CC2(CCN(C(=O)OC(C)(C)C)CC2)c2ccccc21 (stereo not given) | 86 | 75 | 12
56 | Cl.O=C(Nc1cccc(C2=NCCCN2)c1)Nc1cccc(C2=NCCCN2)c1 | 81 | 70 | 5
57 | COc1ccc(F)cc1-c1ccccc1CNC(=O)CN(C)S(=O)(=O)c1cc(C)cc(Cl)c1C | 92 | 73 | 0
58 | COc1ccc2nccc(N(C)CC3(O)CCC(NCc4ccc5c(n4)NC(=O)CS5)CC3)c2n1.Cl (stereo not given) | 98 | 23 | 1
59 | Cn1cnc2c(SCc3ccc(OCc4ccccc4)cc3)ncnc21 | 95 | 87 | 1
60 | CCCc1c(Cl)cc(CNCCCNc2nc3ccncc3[nH]2)cc1Cl | 98 | 0 | 23
